{"source": "PubChem BioAssay AID2283179", "about": "(EPA ToxCast)", "note": "Inconclusive results are not listed. The source made the active and inactive calls. The calls were made as follows: active = hit-call score of the fitted dose curve at least 0.9, where 1 is the maximum; inconclusive = response in the unintended direction; inactive = score below 0.9."}
{"biological_target": "human Microtubule Affinity Regulating Kinase 1 (MARK1), MARK1 (gene 4139) (UniProt Q9P0L2)", "sequence (Q9P0L2 whole entry, looked up)": "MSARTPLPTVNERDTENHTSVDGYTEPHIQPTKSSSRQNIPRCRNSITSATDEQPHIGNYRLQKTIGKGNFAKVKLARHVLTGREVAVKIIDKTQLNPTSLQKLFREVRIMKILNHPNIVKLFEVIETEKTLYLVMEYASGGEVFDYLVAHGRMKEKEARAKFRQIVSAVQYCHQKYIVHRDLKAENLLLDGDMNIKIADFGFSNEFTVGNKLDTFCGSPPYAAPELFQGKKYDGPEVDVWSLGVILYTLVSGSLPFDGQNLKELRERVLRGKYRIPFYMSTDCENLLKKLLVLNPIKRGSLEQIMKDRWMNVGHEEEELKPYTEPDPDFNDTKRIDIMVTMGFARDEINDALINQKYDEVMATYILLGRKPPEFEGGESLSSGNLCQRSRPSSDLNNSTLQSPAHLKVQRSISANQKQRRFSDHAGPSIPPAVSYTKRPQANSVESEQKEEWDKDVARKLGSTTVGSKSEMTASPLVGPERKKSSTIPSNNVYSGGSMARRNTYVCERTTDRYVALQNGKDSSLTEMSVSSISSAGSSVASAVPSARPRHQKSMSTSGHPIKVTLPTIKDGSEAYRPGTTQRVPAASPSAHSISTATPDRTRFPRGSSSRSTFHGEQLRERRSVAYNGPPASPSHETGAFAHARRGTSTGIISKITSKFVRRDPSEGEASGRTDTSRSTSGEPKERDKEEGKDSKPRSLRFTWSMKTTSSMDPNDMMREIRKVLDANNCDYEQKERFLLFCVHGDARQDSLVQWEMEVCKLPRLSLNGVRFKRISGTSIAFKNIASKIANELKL", "assay": "NVS_ENZ_hMARK1: NovaScreen (NVS) Enzymatic Assay for human Microtubule Affinity Regulating Kinase 1 (MARK1)", "procedure": "NVS_ENZ_hMARK1 is a biochemical, single-readout assay that uses extracted gene-proteins in a cell-free assay. Measurements were taken 1 hour after chemical dosing in a 384-well plate.NVS_ENZ_hMARK1 is one of one assay component(s) measured or calculated from the NVS_ENZ_hMARK1 assay. It is designed to make measurements of enzyme activity, a form of enzyme reporter, as detected with fluorescence intensity signals by Fluorescence and electrophoretic mobility shift technology.Data from the assay component NVS_ENZ_hMARK1 was analyzed into 1 assay endpoint. This assay endpoint, NVS_ENZ_hMARK1, was analyzed in the positive analysis fitting direction relative to DMSO as the negative control and baseline of activity. Using a type of enzyme reporter, loss-of-signal activity can be used to understand changes in the enzymatic activity as they relate to the gene MARK1. Furthermore, this assay endpoint can be referred to as a primary readout, because this assay has produced multiple assay endpoints where this one serves a enzymatic activity function. To generalize the intended target to other relatable targets, this assay endpoint is annotated to the kinase intended target family, where the subfamily is serine/threonine kinase.\nBinding assays used specific radioligands (tritiated, iodinated) with non-radioactive competitive displacement ligands in agonist or antagonist protocols (as indicated) and various reference compounds and inhibitors to titrate specific binding to receptors and transporters. Most enzyme assays (CYPs, kinases, phosphatases, proteases, HDACs) used recombinant protein and specific substrates (fluorescence mostly, some colorimetric and radioactive) and inhibitors, followed by a biochemical separation of substrate and product. All assays for the biochemical HTS were initially run in duplicate at a single concentration (10 uM for CYP450 assays and 25 uM for all others). Assay-chemical combinations meeting a pre-defined threshold (e.g., 30% inhibition and other criteria defined below) were then run in singleton concentration-response format with maximum concentration of 20 uM for CYPs and 50 uM for all others. Each assay was run with positive and negative controls, and concurrent controls on every plate. The follow-up (secondary) screen tested active chemical-pairs in concentration series, as well as a few additional assays not tested in the primary screen, some selected negative inactives, and several cases re-run in the concentration series for confirmatory purposes."}
{"smiles": "O=C(Nc1ccc([N+](=O)[O-])cc1Cl)c1cc(Cl)ccc1O", "outcome": "inactive"}
{"smiles": "S=C([S-])NCCNC(=S)[S-].[Mn+2]", "AC50": "406 nM (active)"}
{"smiles": "S=C(S)NCCNC(=S)S.[Mn+2].[S-]C([S-])=NCCN=C([S-])[S-].[Zn+2]", "AC50": "1380 nM (active)"}
{"smiles": "O=C(O)C1(C(=O)Nc2ccc(Cl)cc2Cl)CC1", "AC50": "7850 nM (active)"}
